From PubChem
RAD52 anneal inh – blocks human RAD52 DNA annealing | 0.46% of 360,000 active | inhibition, % at 18.7 µM | P43351 | recombinant RAD52 DNA annealing, FRET fluorescence | AID 651710;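 active = every replicate showing at least 50% inhibition; inconclusive = mean inhibition at least 50% but not in every replicate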
CFTR F508del cor – correctors of CFTR F508del function in bronchial epithelial cells. AID 720511. CFBE cells, YFP halide quenching; stimulated with forskolin plus potentiator P3; % fluorescence drop versus neutral controls. activity (quench increase), % at 7.58 µM. 0.36% of 350,000 active;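 active = mean added fluorescence quench of at least 8% versus neutral control, with both replicates also reaching 8%; inconclusive = only one of the mean or replicate conditions met; inactive = mean below 8% and not both replicates reaching 8%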;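 also: cells transiently co-express mutant CFTR-F508del with the halide-sensitive YFP; corrector assay measuring rescue of mutant channel to the surface after 24 h compound exposure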
LGR2 inh – Drosophila LGR2 receptor signaling inhibition; HEK293 LGR2, CRE-luciferase, bursicon-stimulated, 4 h; inhibition, % at 9.99 µM; 0.35% of 380,000 active;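 active = drop in luminescence signal, shown as inhibition above about 50% in the replicate tests, limit read from the data, passing the limit was not always enough; inconclusive = probably only some replicates passing the limit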;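 also: agonist challenge used bursicon conditioned medium at about half maximal strength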
EWS-Fli block – blocks EWS/Fli oncoprotein-driven transcription. A673 NR0B1-luciferase reporter, viability-normalised. inhibition, % at 12.6 µM. 0.67% of 350,000 active;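 active = mean inhibition of at least 50% after viability correction, with every replicate also passing that limit; inconclusive = mean reaches 50% but only one of two replicates passes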;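 also: firefly luciferase signal divided by Alamar Blue viability fluorescence both relative to DMSO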
INS-1E GSIS act – primary screen for activators of insulin secretion dependent on glucose, INS-1E cells, GLuc reporter luminescence; INS-1E GLuc reporter insulin secretion, 2-3 h; activation, % at 16.6 µM; 0.61% of 370,000 active; AID 743287;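 active = lowest replicate activation of at least 40%, so every replicate reaches that level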;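 also: 0% = median of neutral control wells and 100% = median of IBMX positive control wells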
RAD54 branch – blocks human RAD54 Holliday junction branch migration; Q92698; 0.14% of 360,000 active; inhibition, % at 10.4 µM; FAM/BHQ fluorescence;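 active = mean normalized replicate activity at least 40 and at least half of replicates scoring 40 or more; inconclusive = only one of the two criteria met; inactive = mean below 40 and under half of replicates reaching 40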;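 also: 0% = median of neutral control wells and 100% = median of positive control wells; inhibitors cause a drop in the FAM fluorescence signal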
Target sequence (Q92698 whole entry, looked up): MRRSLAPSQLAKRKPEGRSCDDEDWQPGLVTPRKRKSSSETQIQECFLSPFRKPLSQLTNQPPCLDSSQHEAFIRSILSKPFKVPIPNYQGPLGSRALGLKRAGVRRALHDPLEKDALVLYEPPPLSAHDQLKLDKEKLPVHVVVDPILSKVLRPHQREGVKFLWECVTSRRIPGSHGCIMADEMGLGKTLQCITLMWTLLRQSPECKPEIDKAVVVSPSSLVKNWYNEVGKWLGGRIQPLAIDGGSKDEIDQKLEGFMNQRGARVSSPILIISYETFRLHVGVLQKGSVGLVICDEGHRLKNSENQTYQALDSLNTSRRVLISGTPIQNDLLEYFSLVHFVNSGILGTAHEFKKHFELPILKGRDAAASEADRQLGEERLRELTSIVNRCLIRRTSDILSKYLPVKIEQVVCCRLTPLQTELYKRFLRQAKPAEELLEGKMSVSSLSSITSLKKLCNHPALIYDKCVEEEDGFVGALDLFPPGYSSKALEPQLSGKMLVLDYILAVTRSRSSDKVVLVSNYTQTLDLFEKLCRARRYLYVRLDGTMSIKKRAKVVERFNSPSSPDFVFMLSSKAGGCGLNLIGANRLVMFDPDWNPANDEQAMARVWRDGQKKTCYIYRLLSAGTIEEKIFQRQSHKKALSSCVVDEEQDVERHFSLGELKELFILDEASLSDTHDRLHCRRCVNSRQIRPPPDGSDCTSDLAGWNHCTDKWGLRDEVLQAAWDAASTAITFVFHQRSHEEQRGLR
Numbers without * were called inactive; u = inconclusive; x = not tested or not shown; ! = a repeat was not active. Only some compounds are listed: those with a hit (about 1.8% of all), similar ones and a draw of the others.

SMILES | RAD52 anneal inh | CFTR F508del cor | LGR2 inh | EWS-Fli block | INS-1E GSIS act | RAD54 branch
COc1ccc(C(=O)C2CCCN(C(=O)c3n[nH]c4c3CCCC4)C2)cc1OC (centres undefined) | -10 | 3 | -12 | -10 | 67* | -4
C[C@H]1CN([C@@H](C)CO)C(=O)Cc2cc(NC(=O)Nc3ccc4c(c3)OCO4)ccc2O[C@H]1CN(C)S(=O)(=O)c1ccc(F)cc1 | 9 | 0 | 15 | 53* | -2 | x
CCOc1ccc(/C=C2/Sc3ccc(C(=O)NCC4CCCO4)cc3N(C)C2=O)cc1OC (centres undefined) | -14 | 0 | -7 | 5 | 40* | 6
C[C@@H]1CCCCO[C@@H](CN(C)Cc2ccc3c(c2)OCO3)[C@H](C)CN([C@H](C)CO)C(=O)c2cc(NS(=O)(=O)c3cccs3)ccc2O1 | x | 2 | -2 | 8 | -9 | -5
COc1ccccc1C(=O)Nc1nc2cc3c(cc2s1)OCCO3 | x | x | x | x | x | 0
COc1ccc(COCC23N=C4SCC(=O)N4[C@H](c4ccccc4O2)[C@H]3CO)cc1 | 1 | 0 | x | -8 | x | -1
CCOc1ccc(C(=O)NCC(=O)OCCCC(=O)c2ccc(F)cc2)cc1OCC | -7 | -2 | -18 | -3 | 45* | -2
FC(F)(F)c1cc(CCN2CCNC[C@@H]2c2ccccc2)cc(C(F)(F)F)c1 | 34 | 1 | 9 | 2 | 115* | 4
CCOCCCNC(=O)C(NC(=O)CC1NC(=O)NC1=O)c1ccc(Cl)cc1 (centres undefined) | x | x | x | x | x | -3
COc1ccc(NC(=O)C2CC2)cc1OC1CCCC1 | x | x | x | x | x | -6
O=C(N/N=C/c1cn(-c2cccs2)nc1-c1ccccc1)c1ccccc1Br | -17 | x | x | -17 | x | x
Cc1cccc(S(=O)(=O)N2C[C@@H]3N[C@H](C2)C3c2ccc(-c3cccc(C#N)c3)cc2)c1 (some centres undefined) | 54*! | 5 | 0 | -7 | -28 | x
O=C(NCCCn1ccnc1)c1ccc2nccnc2c1 | -1 | -1 | 13 | x | -3 | 14
NC(=S)N=Nc1c(O)[nH]c2cc(F)c(F)cc12 | x | x | 3 | x | 9 | x
CCC(=O)N1[C@H](CN(CC)C(C)=O)[C@@H](c2ccc(-c3ccccc3)cc2)[C@@H]1CO | x | 8.9* | -11 | -6 | 9 | 2
Cc1ccc(CNC(=O)c2ccc3nc4[nH]c5ccccc5c4nc3c2)cc1 | x | x | -8 | x | 61* | x
CC(=O)c1cccc(-c2ccnc3c2CC(C(=O)NCc2ccccc2)O3)c1 (centres undefined) | -56 | 4 | -10 | 63* | -27 | -4
COCCNC(=O)C[C@@H]1C[C@H]2c3cc(NC(=O)C4CCC4)ccc3O[C@H]2[C@@H](CO)O1 | 3 | 2 | -6 | -4 | 13 | -1
CCN1[C@@H]2Cn3c(ccc(C4=CCCCC4)c3=O)[C@H]1[C@@H](C(=O)NCCOC)[C@@H]2CO | 22 | x | -18 | 2 | 6 | 5
O=C(COC(=O)Cc1ccc(F)cc1)NCCc1ccccc1 | -10 | -1 | -1 | -2 | 43* | x
O=C(Nc1cccc(-c2ccc(N3CCCCC3)nn2)c1)C(F)(F)F | -22 | -3 | 82* | x | 14 | 14
C[C@H](CO)N1C[C@H](C)[C@@H](CN(C)C(=O)Nc2ccc(C(F)(F)F)cc2)Oc2ccc(NS(=O)(=O)c3ccc(Cl)cc3)cc2C1=O | x | 0 | 10 | -4 | -20 | x
OCc1nnc2c3ccccc3c(-c3ccccc3)nn12 | -2 | x | 3 | x | 41* | -3
C#CCN(C[C@@H]1[C@@H](OC(=O)NCc2ccccc2F)[C@@H](OC(=O)NCc2ccccc2F)Cn2c(=O)ccc(=O)n21)S(=O)(=O)c1ccc(C)cc1 | -19 | -6 | 68* | 43 | -44 | 2
CNc1nc(NC)nc(NNC(=O)c2ccccc2)n1 | -10 | 0 | -3 | 0 | x | -5
SMILES | RAD52 anneal inh | CFTR F508del cor | LGR2 inh | EWS-Fli block | INS-1E GSIS act | RAD54 branch
COc1ccc2c(c1)/C(=C/c1cc(OC)c(OC)c(OC)c1)C(=O)N2 | 2 | 13* | 18 | 63* | 10 | x
CS(=O)(=O)N1C[C@@H](O)COC[C@@H]2O[C@H](CC(=O)NCc3ccc(-c4ccccc4)cc3)CC[C@H]21 | 36 | -2 | 1 | 1 | 8 | -24
C[C@@H]1CN([C@@H](C)CO)C(=O)c2c(c3ccccc3n2C)-c2ccccc2CO[C@@H]1CN(C)S(=O)(=O)Cc1ccccc1 | -1 | 3 | 9 | 10 | -9 | -2
COc1ccccc1NS(=O)(=O)c1cc(-c2cnc(C3CC3)o2)ccc1C | 10 | 8.3* | 3 | 31 | 4 | 14
COc1ccccc1-c1cn(CC[C@H]2CC[C@@H](NC(=O)C3CCCC3)[C@H](CO)O2)nn1 | 10 | 1 | -7 | -1 | 8 | x
CN(C)CC(=O)N[C@H]1CC[C@H](CC(=O)NCCN2CCCCC2)O[C@H]1CO | 1 | 0 | -1 | 5 | 10 | 2
COc1cc(C2c3cc4c(cc3OC(NNC(N)=O)C2C)OCO4)cc(OC)c1OC (centres undefined) | -1 | 1 | -9 | 54* | 5 | x
CCc1c(O)nc(SCC(=O)NC(C)(C)C)n(-c2ccccc2)c1=O | x | x | x | x | x | -4
CCOc1ccccc1NC(=O)CSc1ccc(-c2ccco2)nn1 | -23 | -2 | -1 | x | 61* | -4
C[C@@H]1CN([C@@H](C)CO)S(=O)(=O)c2ccc(-c3ccc(C#N)cc3)cc2O[C@H]1CN(C)Cc1cccc(F)c1 | -15 | 8.0* | -2 | 15 | -15 | -8
Cc1ccc2nc3c(cc(C(=O)NCCc4ccccc4)c(=N)n3CCN3CCOCC3)c(=O)n2c1 | x | x | x | x | x | 10
COc1ccc(NC(=O)N2CCCCN3[C@H](CO)[C@@H](c4ccc(C#Cc5ccccc5)cc4)[C@@H]3C2)cc1 | 71* | 6 | x | 8 | x | 4
COc1ccc2c(c1)C(=NNC(=O)c1ccccn1)c1cc(OC)ccc1-2 | x | x | 3 | x | 146* | x
CC1=NN(C(N)=S)C(=O)C1N=Nc1ccccc1C (centres undefined) | x | x | -39 | x | 65* | -1
Cc1ccc(-c2csc3ncn(CC#N)c(=O)c23)cc1C | -24 | 10* | 20 | 0 | 3 | -2
COc1cc(-c2noc(C)c2C#CCO)cc(OC)c1OC | 1 | -1 | 6 | 0 | 16 | 0
CCCn1c(SCC(=O)NCc2ccco2)nnc1-c1ccncc1 | -3 | 1 | x | 14 | 4 | x
O=C(c1cccc(C(=O)N2CCN(Cc3ccccc3)CC2)c1)N1CCN(Cc2ccccc2)CC1 | x | x | 4 | x | 3 | -14
Cc1ccc(C)c(S(=O)(=O)Nc2ccc(C(=O)N3CCC3)cc2)c1 | -7 | 2 | 11 | 13 | 43* | 1
CN(C)C(=O)c1ccc(-c2ccc(C3[C@H]4CNC[C@@H]3N4C(=O)Nc3cccc(Cl)c3)cc2)cc1 (some centres undefined) | 56* | 0 | 5 | -9 | -15 | x
O=C(Nc1cccc(Cl)c1)Nc1nnc(CSCCOc2ccc(Cl)cc2)s1 | x | x | 15 | x | 54* | 1
COc1ccc(/C=C2\SC(=O)N(CC(=O)Nc3cccc(C)c3)C2=O)cc1O | 0 | -4 | -17 | 72* | -11 | -10
COc1cc(NC(=O)COC(=O)c2n[nH]c3ccccc23)c(C)cc1[N+](=O)[O-] | -13 | 20* | 16 | -3 | -5 | 3
O=C(N[C@H](Cc1ccccc1)C(=O)NCc1ccco1)[C@H]1O[C@@H](n2ccc(=O)[nH]c2=O)[C@H](O)[C@@H]1O | -6 | 2 | -8 | 6 | x | x
C[C@H]1CCCCO[C@@H](CN(C)Cc2ccccc2)[C@@H](C)CN([C@@H](C)CO)C(=O)c2cc(NS(=O)(=O)c3ccc(Cl)cc3)ccc2O1 | 39 | 0 | 6 | 5 | -30 | -3
